Bioassay records: PubChem BioAssay, National Center for Advancing Translational Sciences (NCATS)
This is one part of a sample in which hits are shown more often than they occur.
LmPK inhibitor – LmPK (Leishmania mexicana) enzyme inhibition; purified LmPK, Kinase-Glo ATP luminescence, 1 h; Potency, µM (highest dose often 57.5 µM), for the others: top-dose activity change, negative = inhibition, actives largely listed as inhibitors; 290,000 compounds, 0.37% hits; AID 1721; note: potency is the fitted concentration of half-maximal effect; % is set by controls: 0 for no effect and ±100 for the full control effect
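Pyruvate kinase activity monitored as ATP production (luciferase luminescence). Conditions: 0.1 nM enzyme, 0.5 mM PEP, 0.1 mM ADP, 1 h, RT; normalized against uninhibited and no-enzyme wells.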
CHX counter – counter-screen for Shiga toxin inhibitors: cycloheximide protein synthesis inhibition; cell reporter, cycloheximide protein synthesis inhibition counterscreen; max response, %; 300,000 compounds, 12% hits; AID 2314; in the data active = max response mostly above about 13%, no sharp cut-off; inactive = mostly below about 14%; note: read at 38.3 µM for the half of the compounds with a filed dose; 0% is about no effect
Shiga toxin inh – inhibitors of Shiga toxin in Vero cells; Vero cells, Shiga toxin protein synthesis inhibition reporter; AID 2315; 290,000 compounds, 9.2% hits; inhibition, % at 38.7 µM; in the data active = inhibition mostly above about 28%, no sharp cut-off; inactive = mostly below about 43%; note: 0% is about no effect
Giardia FBPA inh – inhibitors of Giardia lamblia fructose-1,6-bisphosphate aldolase | A8B2U2 | purified Giardia FBPA | Potency, µM (highest dose often 59.6 µM), inactives show top-dose activity, negative = inhibition, hits mostly inhibitors | 290,000 compounds, 0.71% hits | AID 2451; note: potency is the fitted concentration of half-maximal effect; % is set by controls: 0 for no effect and ±100 for the full control effect; nearly all actives have a fitted effect of over 55% in size
Target sequence (A8B2U2 whole entry, looked up): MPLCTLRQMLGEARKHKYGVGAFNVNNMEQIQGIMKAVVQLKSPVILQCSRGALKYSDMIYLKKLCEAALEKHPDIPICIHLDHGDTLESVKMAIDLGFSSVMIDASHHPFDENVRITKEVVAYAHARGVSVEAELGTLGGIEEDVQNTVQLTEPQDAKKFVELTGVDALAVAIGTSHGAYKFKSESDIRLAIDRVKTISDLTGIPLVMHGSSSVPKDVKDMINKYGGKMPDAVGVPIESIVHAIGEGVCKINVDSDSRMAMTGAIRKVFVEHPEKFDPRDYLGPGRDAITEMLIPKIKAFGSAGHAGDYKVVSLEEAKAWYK
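40 nM FBPA preincubated 10 min at RT with compound (up to 57.5 uM final), then substrate plus GAPDH/TPI/NAD/arsenate coupling and diaphorase/resazurin added. Fluorescence read after 20 min at RT, 525/598 nm.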
Sm TGR block – blocks Schistosoma mansoni thioredoxin glutathione reductase; purified TGR, DTNB reduction, TNB absorbance 405 nm; Potency, µM (top dose mostly 114 µM), inactives show at the highest dose activity change, negative = inhibition, most hits filed as inhibitors; 360,000 compounds, 3% hits; note: potency is the fitted concentration of half-maximal effect; % is set by controls: 0 for no effect and ±100 for the full control effect; nearly all actives have a fitted effect of over 60% in size
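First, TGR (20 nM dispensed) and NADPH were mixed with compound. Second, a 15 min room-temperature incubation followed. Third, further NADPH and then DTNB were added to start the reaction. Finally, TNB absorbance was monitored kinetically.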
Tb PYK inh – T. brucei pyruvate kinase inhibition. AID 624173. TbPYK enzyme, Kinase-Glo Plus ATP luminescence, 45 min. Potency, µM (highest dose often 76.8 µM), without a hit: top-dose activity, negative = inhibition, usual class: inhibitors. 410,000 compounds, 0.12% hits; note: potency is the fitted concentration of half-maximal effect; % is set by controls: 0 for no effect and ±100 for the full control effect; nearly all actives have a fitted effect of over 50% in size
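In this concentration-response screen, enzyme-free wells defined baseline while DMSO plates tracked drift. Each reaction combined TbPYK, substrate, compound and 130 uM ADP for 45 min at room temperature. Kinase-Glo Plus luminescence gave the signal.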
Active calls of the source: *; i = inactive; ? = inconclusive; · = no result shown; ! = not active in a repeat; [ ] = remark or other dose. Unless noted, calls come from the whole dose curve; as a rule, active = well fitted curve in the direction sought with a large enough effect; inconclusive = small, poorly fitted or top-dose-only effect, or another doubt; inactive = no such curve, though single readings can be large; an effect the other way counts as inactive or inconclusive.

SMILES	LmPK inhibitor	CHX counter	Shiga toxin inh	Giardia FBPA inh	Sm TGR block	Tb PYK inh
COc1cc(NC(=O)c2cc(-c3cccc(Cl)c3)on2)c(OC)cc1Cl	·	·	·	·	7.4%	1.2%
Cc1ccc(/C=N/Nc2cccc3cccnc23)c(O)c1	-17.6%	27.7*	47.9	-16.6%	31.6µM*	-4.6%
CCOc1ccc(C(=O)Nc2ccc3nc(SCCOc4ccccc4)sc3c2)cc1	·	·	·	·	8.2%	0.9%
CC1(C)C(=O)C2C[C@]3(O)C4=CC(=O)OC(c5ccoc5)[C@]4(C)CCC3[C@](C)(C2=O)C1CC(=O)O (some centres not stated)	·	·	·	-0.4%	·	·
Cc1ccc(Nc2nnc(SCC(=O)Nc3cccc(S(=O)(=O)NC4=NCCCCC4)c3)s2)cc1	0.0%	15.1*	17.6	-13.5%	0.1%	-10.9%
CCOC(=O)c1c(-c2ccc(F)cc2)csc1NC(=O)C1CC=CCC1C(=O)O (configuration not stated)	1.3%	-1.7	10.3	21.0%	·	-27.3%
COc1ccc(C(=O)/C=C/Nc2ccc(S(=O)(=O)Nc3onc(C)c3C)cc2)cc1	1.5%	43.5*	77.0*	21.9%	-2.0%	-6.3%
CCN(CC)S(=O)(=O)c1cccc(C(=O)NC(C(=O)Nc2nnc(C3CC3)s2)C(C)C)c1 (configuration not stated)	2.5%	7.0	3.0	1.0%	53.0%	0.3%
CCCC(=O)OCCNc1cc(Sc2nccn2C)c2nonc2c1[N+](=O)[O-]	-1.3%	-5.4	-4.6	-10.6%	0.398µM*	23.5%
Cc1nc2ccccc2nc(C)c1=NOCC(=O)N(c1ccccc1)C(C)C	2.5%	61.1*	115.6*	-12.5%	2.1%	-0.9%
O=C(NCc1ccco1)c1cc(-c2cccs2)on1	5.4%	55.4*	121.2*	3.0%	-14.8%	5.4%
COc1cccc(-n2c(SCC(=O)NC3CC3)nc3ccccc3c2=O)c1	·	·	·	·	·	-3.3%
O=C(O)c1ccc(-c2nc3ccccc3s2)o1	-17.9%	45.4*	78.0*	13.0%	?	-0.8%
Cc1ccc(C(=O)Nc2sc3c(c2C(=O)O)CCCCC3)o1	?	37.4*	53.8*	15.1%	-12.0%	-4.7%
CCOC(=O)c1[nH]ncc1CN1CCc2ccc(NC(=O)C3CCCO3)cc2C1 (configuration not stated)	4.8%	1.2	-10.6	-12.6%	-5.9%	-3.5%
Cc1cc(N)c2cc(NC(=O)/C=C/c3ccccc3Cl)ccc2n1	-0.9%	1.1	12.5	-0.1%	-18.1%	-1.9%
CN(Cc1ccco1)S(=O)(=O)c1nnc(NC(=O)c2cccc(Cl)c2)s1	5.0%	35.5*	63.8*	·	7.94µM*!	?
CN(C)C(=O)Oc1ccc2ccccc2c1Cl	7.2%	30.3*	29.4	0.8%	-15.1%	9.4%
Cc1ccc(C(=O)OCc2nc3ccccc3s2)o1	·	·	·	·	-26.3%	1.1%
CCOc1cccc(CC(=O)N2CCc3c([nH]c4ccccc34)C2c2ccc(C)cc2)c1OCC (configuration not stated)	·	·	·	·	2.8%	1.6%
Cc1cc(C(=O)CN2C(=O)NC3(CCCC3)C2=O)c(C)n1-c1ccc2c(c1)OCO2	0.1%	0.9	-2.7	-1.1%	-10.8%	0.3%
CCc1ccc(NC(=O)c2cc3nc(-c4ccc(C)cc4)cc(C(F)(F)F)n3n2)cc1	·	·	·	·	-7.2%	0.3%
COc1cc(/C=N/NC(=O)c2ccc3c(c2)OCCO3)cc(Cl)c1O	-1.7%	23.0*	17.2	·	-15.0%	4.9%
O=S1(=O)C=C(Sc2nc3ccccc3s2)c2ccccc21	-7.3%	76.9*	75.5*	1.0%	2.24µM*	2.2%
O=c1cnc2cnc(Oc3ccccc3)nc2n1CCc1ccccc1	·	·	·	-1.2%	·	-5.2%
SMILES	LmPK inhibitor	CHX counter	Shiga toxin inh	Giardia FBPA inh	Sm TGR block	Tb PYK inh
O=C(CCOc1ccccc1)Nc1ccnn1C1CCN(Cc2ccc(O)cc2)CC1	-6.9%	-1.5	-30.3	·	39.8µM*	-1.6%
COc1ccc(/C=N/N=C/c2ccc(OC)c(O)c2)cc1O	-5.8%	35.8*	54.6	·	-1.2%	6.7%
COc1ccccc1NC(=O)Nc1ccnn1C1CCN(C(=O)c2cscn2)CC1	8.7%	32.3*	29.1	·	-2.8%	2.9%
O=C(Nc1nnc(SCc2ccccc2)s1)c1cccc([N+](=O)[O-])c1	-8.8%	5.4	10.8	?	-1.1%	-8.1%
CCOC(=O)c1c(C)[nH]c(/C(C)=N/O)c1C	-5.0%	12.2	15.8	1.8%	-10.1%	2.5%
CCCn1c(=O)c(C(=O)Nc2cccc(C)c2)c(O)c2ccccc21	-1.5%	14.0	23.3	-1.7%	6.7%	-3.6%
CC(C)Cc1nc2ccc(N)cc2[nH]1	-4.8%	10.7	4.6	?	9.2%	3.4%
COCCn1c(C)cc(O)c(C(c2ccc(F)cc2)N2CCN(c3ccccc3)CC2)c1=O (configuration not stated)	·	·	·	·	3.16µM*	-14.6%
O=C(NCCc1nc2ccccc2[nH]1)c1cc([N+](=O)[O-])cc([N+](=O)[O-])c1	3.4%	-1.8	-3.6	0.6%	-10.7%	-2.8%
Nc1ccccc1-c1nc2ccccc2[nH]c1=O	-1.3%	57.5*	80.4*	14.2%	7.8%	0.1%
Cc1nc2ccn(Cc3ccco3)c(=O)c2cc1C(=O)N1CCN(c2ccccc2)CC1	·	·	·	·	-8.2%	-3.0%
CCC/C=C1/CCCOC(C(=O)NCC2CC2)(C(F)(F)F)C1 (configuration not stated)	·	-6.3	-12.2	1.1%	·	·
O=C(c1cc(-c2ccc(O)cc2)on1)N1CCN(c2ccccc2)CC1	2.5%	12.1	32.7	-2.5%	0.9%	6.9%
CC(C)(C)C1=C(C#N)C(c2cc3c(cc2Br)OCO3)C(C#N)=C(N)O1 (configuration not stated)	2.7%	0.8	17.4	-21.7%	2.82µM*	-1.7%
COc1ccc(NC(=O)c2cccc(S(=O)(=O)NCc3ccco3)c2)c(OC)c1	·	·	·	·	?	2.3%
O=C(CSc1ccc(Cl)cc1)N1CCN(c2c(Cl)cccc2[N+](=O)[O-])CC1	8.1%	55.9*	45.5	-1.0%	-23.5%	2.1%
C#CC(=O)N(c1ccc(OC)cc1OC)C(C(=O)NC1CCCC1)c1cccs1 (configuration not stated)	3.7%	-2.4	-5.1	-0.5%	1.58µM*	5.6%
CC(C)(C)c1ccc(/C=C/C(=O)Nc2ccc(S(N)(=O)=O)cc2)cc1	·	·	·	·	-0.7%	-3.0%
O=C(NCc1ccccc1Cl)NCc1ccccc1Cl	3.7%	1.4	-3.0	2.3%	-10.8%	-1.5%
Cc1ccc(-c2noc(-c3nnn(CC(=O)Nc4ccc(C)c(Cl)c4)c3N)n2)cc1	·	·	·	·	-4.0%	-2.6%
N#Cc1ccc(CN2CCC3(CC2)CCN(C(=O)c2ccco2)CC3)cc1	·	·	·	-1.3%	·	-5.7%
CC1Cc2cc(-c3csc(N)n3)ccc2O1 (configuration not stated)	-6.5%	26.1*	35.5*	3.0%	9.2%	-11.0%
CCN(CC)c1nn2c(=O)c(C(=O)NCCc3ccc(C)cc3)cnc2s1	·	·	·	·	-13.1%	-3.0%
COc1ccc2cc(CCNC(=O)C(C)C)c(=O)[nH]c2c1	-0.3%	1.5	11.7	-2.7%	-2.1%	-1.5%
Cc1nc(-c2ccc3c(c2)OCCCO3)cs1	-27.1%	44.6*	86.7*	-3.1%	0.9%	7.7%
